Among all 220,000 compounds or so, about 830 (0.38%) were called active. These entries were drawn from the full list. Results with a measured potency or affinity are listed apart. Values without a mark were called inactive.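 The calls were made as follows: active = compound inhibiting the enzyme by more than half at any dose during confirmatory dose-response retesting; inconclusive = strong single-dose inhibitors picked by rank but not retested; inactive = the rest.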
biological target: Leucine aminopeptidase (Plasmodium falciparum (isolate 3D7)) (UniProt Q8IL11); assay: P. falciparum M17LAP inhibitors, primary screen, biochemical, fluorogenic H-Leu-NHMec substrate, 1536-well (AID 1619); details: recombinant M17LAP, H-Leu-NHMec fluorogenic kinetic assay; at 30 µM; hits give high values;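 also: plate controls were full reaction with DMSO carrier for no effect and no enzyme background for full effect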
Sequence (Q8IL11 whole entry, looked up): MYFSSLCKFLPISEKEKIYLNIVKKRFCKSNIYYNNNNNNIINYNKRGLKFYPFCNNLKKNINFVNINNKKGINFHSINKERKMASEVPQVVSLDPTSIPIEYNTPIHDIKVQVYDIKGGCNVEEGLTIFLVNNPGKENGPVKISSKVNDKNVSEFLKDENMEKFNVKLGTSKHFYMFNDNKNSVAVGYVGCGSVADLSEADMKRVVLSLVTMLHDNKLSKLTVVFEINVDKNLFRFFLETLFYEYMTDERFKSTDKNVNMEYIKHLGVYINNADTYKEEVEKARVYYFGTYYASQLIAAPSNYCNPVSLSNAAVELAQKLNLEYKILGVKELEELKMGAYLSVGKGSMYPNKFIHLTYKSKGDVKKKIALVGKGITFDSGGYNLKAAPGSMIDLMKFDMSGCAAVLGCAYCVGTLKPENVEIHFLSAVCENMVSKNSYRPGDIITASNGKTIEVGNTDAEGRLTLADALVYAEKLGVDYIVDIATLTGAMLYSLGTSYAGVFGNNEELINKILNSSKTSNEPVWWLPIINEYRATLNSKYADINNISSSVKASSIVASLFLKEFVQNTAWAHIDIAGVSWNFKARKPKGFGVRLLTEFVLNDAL

Structure (SMILES) | inhibition [%]
O=C(CSc1nnc2sc3ccccc3n12)c1ccco1 | -1.98
O=C(CC1SC(=NCCc2ccccc2)N(/N=C/c2cccs2)C1=O)Nc1ccc(Cl)cc1 (stereo not drawn) | -1.78
c1ccc2c(-c3cc(C4CCNCC4)[nH]n3)cccc2c1 | -3.07
CCCc1cc(C(=O)NCc2ccco2)no1 | -5.04
COc1ccccc1CC(=O)NNC(=O)c1cccs1 | -2.69
O=C(CSc1nccc(=O)[nH]1)N1CCN(c2ccccc2)CC1 | 5.66
CCOC(=O)COc1ccc(S(=O)(=O)Nc2ccc3c(c2)OCCO3)cc1 | 2.78
Cn1c(SCC(=O)Nc2ccc(Br)cc2)nc(O)cc1=O | 10.4
COc1ccc2nc(NC(=O)CSc3nccc(C)n3)sc2c1 | 1.42
COC(=O)c1ccc(NC(=O)CSc2nc(C)cc(=O)[nH]2)cc1 | 35.4
COc1ccc(NC(=O)CSc2nc(C)cc(C(F)(F)F)n2)cc1 | 19
COc1ccc(NC(=O)CSc2nc(C)cc(C)n2)cc1 | 44
Cc1cc(C)nc(NC(=O)CSc2nccc(C)n2)n1 | 5.87
Cc1ccc(NC(=O)CSc2nc(O)cc(=O)n2C)cc1 | 7.3
Cc1cc(=O)[nH]c(SCC(=O)Nc2ccc(C(=O)O)cc2)n1 | 8.39
Cc1cc(C)n(-c2nnc(C)n2N)n1 | 1.79
COc1ccc(-c2ccn(-c3cccc(F)n3)n2)cc1 | 10.6
O=C(N/N=C/c1ccc2c(c1)OCO2)C(=O)Nc1ccccc1 | 5.86
CC(=O)c1ccccc1OCCn1nnc(-c2ccc(C)cc2)n1 | 12.1
CCCOc1ccc(-c2c(C(=O)N/N=C/c3ccc(C)cc3)nnn2-c2nonc2N)cc1 | -4.98
CCOC(=O)C1=C(Nc2ccc(C)cc2)CC(C)(O)C(C(=O)OCC)C1c1ccccc1 (stereo not drawn) | 0.02

Structure (SMILES) | inhibition [%]
Cc1cc(C)nc(N2CCC(C(=O)Nc3nnc(C)s3)CC2)n1 | 1.03
CC(C)(C)Nc1nc2cc([N+](=O)[O-])ccc2o1 | 2.86
Cc1nn(-c2nnc(C)c(=O)[nH]2)c(C)c1SCC(=O)Nc1ccc(F)cc1 | 46.2
CCN(CC)c1ccc(NC(=O)CSc2nnc3nc(C)cc(C)n23)cc1 | 45.5
COc1ccc(NC(=O)CSc2c(C)n[nH]c2C)cc1 | 21.7
Cc1nn(-c2nnc(C)c(=O)[nH]2)c(C)c1SCC(=O)Nc1ccc(C(C)C)cc1 | 63.3
Cc1cc(C)nc(SCC(=O)Nc2ccc(N3CCOCC3)cc2)n1 | 24.8
COc1ccc(NC(=O)CSc2ccc(C)cc2)cc1 | -1.37
COc1ccc(Cc2nn3c(-c4ccccc4OC)nnc3s2)cc1 | 18.6
CC1=CC(C)(C)n2c(O)c(N=N)c3c(C)c(C)cc1c32 | 14.8
Cc1c(C(=O)NCCSCc2ccccc2Cl)cccc1[N+](=O)[O-] | 4.93
CCOc1ccc(NC(=O)Nc2cc(-c3ccccc3)sc2C(=O)OC)cc1 | -2.36
Cc1cc(C)nc(SCC(=O)Nc2ncc3c(n2)CCCC3=O)n1 | -1.93
Cc1nn(C)cc1CN(C)C(=O)c1nn2c(c1Cl)NC(c1cccs1)CC2C(F)(F)F (stereo not drawn) | 11.7
CC(C)(C)C(=O)N1CCC(O)(CS(=O)(=O)Cc2ccccc2Cl)CC1 | 13.8
Cc1ccc(-n2c(SCC(N)=O)nnc2-c2cccnc2)c(C)c1 | 1.98
Cc1ccc(-n2c(SCC(=O)N3CCCc4ccccc43)nnc2-c2cccnc2)c(C)c1 | 7.68
Cc1cccc(C)c1NC(=S)N1CCC(c2ccccc2)C1 (stereo not drawn) | 2.96
O=c1nc(-c2ccccc2)c2cc(Cl)ccc2[nH]1 | 3.02
COc1ccc(/C=C2\CCCC3C2=NN(C(=O)c2scnc2C)C3c2ccc(OC)c(OC)c2)cc1OC (stereo not drawn) | -6.36
Nc1nc2ncc(C(=O)c3cc(F)ccc3O)cc2s1 | 12.6

Structure (SMILES) | inhibition [%]
Cc1[nH]nc2ncc(C(=O)c3cc(F)ccc3O)cc12 | 9.66
CS(=O)(=O)Nc1nnc(Cc2ccccc2)s1 | 9.67
CCCn1c(NCc2cccc(OC)c2O)nc2ccccc21 | -4.67
COc1cc(/C=N/n2c(C)n[nH]c2=S)ccc1OCc1ccc(F)cc1 | -2.61
CC(C)(C)OC(=O)N1CCCC1C(=O)O (stereo not drawn) | -3.69
O=C(Cn1cnc2ccccc2c1=O)c1c[nH]c2ccccc12 | 11.6
COc1ccc(NC(=O)Nc2ccc3nccnc3c2)cc1 | 37.8
CCOc1ccc(NC(=O)c2ccc3nccnc3c2)cc1 | -3.72
Cc1nc2cc(NC(=O)Nc3ccc(Br)cc3)ccc2o1 | -1.6
Cc1ccc(NC(=O)Nc2cccs2)cc1 | 22.4
CCc1ccc(NC(=O)Nc2cccs2)cc1 | 38.6
CC(=O)Nc1ccc2oc(C)nc2c1 | 0.35
CCn1c(=O)c(C(=O)NCc2cccnc2)c(O)c2ccccc21 | 2
CS(=O)(=O)N1N=C(c2ccco2)CC1c1ccccc1Cl (stereo not drawn) | 5.77
CN(C(=O)CSc1nc(-c2ccccc2)c(-c2ccccc2)o1)C1CCS(=O)(=O)C1 (stereo not drawn) | 5.76
NC(=O)c1c(-c2ccc(Cl)cc2Cl)csc1NC(=O)Cc1ccccc1 | 6.81
CC(=O)Nc1ccc(NC(=O)CSc2nnc(-c3ccccc3)n2Cc2ccc3c(c2)OCO3)cc1 | 5.97
COC(=O)c1[nH]c2c(c1C)C(=O)CCC2 | 6.36
CCN1C(=O)/C(=C2\C=Cc3cc(C)ccc3N2CC)OC1=S | 1.65
CCOc1cc(/C=C2\C(=O)N(CCC#N)N=C2C)ccc1OCC(N)=O | 4.75
CC1=NN(Cc2ccccc2)C(=O)/C1=C\c1ccc(N(C)C)cc1 | 3.83

— PubChem BioAssay AID1619 (SRMLSC, 2009)
